# According to ChEMBL document CHEMBL3988442, “University of Dundee, Small-Polar-MMV Screening Library” (2021):
# The whole screen tested about 66,000 compounds, of which about 960 (1.5%) showed an effect of 50% or more. This excerpt belongs to a sample that is enriched for strong results.
# Tested on: Trypanosoma brucei
# Test: Trypanosoma brucei 72 hour study
# Type: functional, organism-based
# Set-up: scale not given: in the data most compounds retested in dose-response had high values
smiles,measurement,setting,value
Cc1ccc(C(NC(=O)C2CC2)c2cccc(S(C)(=O)=O)c2)cc1 (stereo unspecified),Percent Effect,"30 µM, 30.03 µM",-25.5%
CS(=O)(=O)CCNC(=O)Nc1sc2ccccc2c1Cl,Percent Effect,"30.3 µM, […]",-157.9%
CN(C)C(=O)CCNC(=O)Nc1sc2ccccc2c1Cl,Percent Effect,"30.3 µM, […]",-534.4%
CN(C)CC(C)(O)CNC(=O)Nc1sc2ccccc2c1Cl (stereo unspecified),Percent Effect,"30.3 µM, […]",103.3%
Cn1nc(COCC2CC2)c2c1CCN(Cc1cccs1)C2.O=C(O)C(F)(F)F,Percent Effect,"30.3 µM, […]",-72.61%
O=C(O)C(F)(F)F.c1cncc(N2CCCn3nnc(COCC4CC4)c3C2)c1,Percent Effect,"30.3 µM, […]",-2.195%
CN(C)CCN1C(=O)CCCC12CCCN(C(=O)c1cc[nH]n1)C2.O=C(O)C(F)(F)F (stereo unspecified),Percent Effect,"30.3 µM, […]",-2.017%
CCOc1ncccc1CNC(=O)NC(C)Cn1cccn1 (stereo unspecified),Percent Effect,10 µM,-0.2891%
same,Percent Effect,"30.3 µM, […]",0.8601%
Cc1cc(C)n(C2CCCN(C(=O)c3ccc(F)cc3F)C2)n1 (stereo unspecified),Percent Effect,"30 µM, 30.03 µM",59.51%
Cc1nc(C)n(C2CCCN(C(=O)c3ccc(F)cc3F)C2)n1 (stereo unspecified),Percent Effect,"30 µM, 30.03 µM",1.062%
Cc1cc(C)n(C2CCCN(C(=O)c3cccc(F)c3F)C2)n1 (stereo unspecified),Percent Effect,"30 µM, 30.03 µM",-91.58%
Cn1cc(N2C(=O)CC[C@@H]3[C@H]2CCN3CC2CCOCC2)cn1.O=C(O)C(F)(F)F,Percent Effect,"30.3 µM, […]",-7.648%
CC(=O)N1CCC2(CCN(Cc3ccccn3)C2=O)C1.O=C(O)C(F)(F)F (stereo unspecified),Percent Effect,"30 µM, 30.03 µM",1.584%
Clc1cccc(N2CCC(NCc3cc[nH]n3)C2)c1 (stereo unspecified),Percent Effect,"30 µM, 30.03 µM",15.76%
Clc1cc(Cl)cc(CN2CCC(NCc3ncc[nH]3)CC2)c1,Percent Effect,"30.3 µM, […]",-65.03%
Clc1cc(Cl)cc(CN2CCC(NCc3cc[nH]n3)CC2)c1,Percent Effect,"30.3 µM, […]",90.13%
Cc1ccc(CN2CCc3ncc(CNC(=O)C4CCC4)n3CC2)o1.O=C(O)C(F)(F)F,Percent Effect,"30.3 µM, […]",-36.54%
CCC(C)(C)n1nnnc1C(c1cccs1)N1CCCCC1 (stereo unspecified),Percent Effect,"30.3 µM, […]",13.9%
CCC(CNC(=O)c1ccccn1)N1CCc2ccccc2C1 (stereo unspecified),Percent Effect,"30 µM, 30.03 µM",-43.95%
Cc1noc(C)c1C(=O)NCC(C)N1CCc2ccccc21 (stereo unspecified),Percent Effect,10 µM,-61.25%
CCC(C)(C)n1nnnc1C(c1cccs1)N1CCc2ccccc2C1 (stereo unspecified),Percent Effect,"30.3 µM, […]",99.92%
CCC(C)(C)n1nnnc1C(c1cccs1)N1CCc2ccccc21 (stereo unspecified),Percent Effect,"30.3 µM, […]",72.61%
COc1ccc(-c2n[nH]c(C)c2CC(=O)N2CCOCC2)cc1,Percent Effect,"30 µM, 30.03 µM",6.943%
CNC(=O)c1cc2c(nc1NCC1CC1)CCN(S(C)(=O)=O)CC2.O=C(O)C(F)(F)F,Percent Effect,"30 µM, 30.03 µM",-3.721%
Cc1csc(C(=O)N2CC[C@H](Oc3cccnc3C)[C@@H](O)CC2)c1,Percent Effect,"30.3 µM, […]",-24.66%
COc1ccc(CN2CCn3cccc3C2C)cc1F (stereo unspecified),Percent Effect,"30 µM, 30.03 µM",11.74%
C=Cc1ccc(CN2C(=O)C3(CCNCC3)Nc3ccccc32)cc1,Percent Effect,"30 µM, 30.03 µM",-41.13%
N#Cc1cccc(CN2C(=O)c3ccccc3CS2(=O)=O)c1,Percent Effect,"30 µM, 30.03 µM",-36.86%
CC(C)c1ccc(CN2C(=O)C3(CCNCC3)Nc3ccccc32)cc1,Percent Effect,"30 µM, 30.03 µM",101.9%
N#Cc1cccc(CN2C(=O)C3(CCNCC3)Nc3ccccc32)c1,Percent Effect,"30 µM, 30.03 µM",83.34%
NC(=O)c1ccc(CN2C(=O)C3(CCNCC3)Nc3ccccc32)cc1,Percent Effect,"30 µM, 30.03 µM",8.328%
CN1CC2(CCN(Cc3cccc(C#N)c3)CC2)CC1=O,Percent Effect,"30 µM, 30.03 µM",-2.169%
O=C(O)C(F)(F)F.O=C(O)C(F)(F)F.c1cc(CN2Cc3nccn3CC(Cn3cncn3)C2)ccn1 (stereo unspecified),Percent Effect,"30 µM, 30.03 µM",-13.09%
CNC(=O)CN1CCc2c(CNc3nccs3)n[nH]c2C1.O=C(O)C(F)(F)F,Percent Effect,"30 µM, 30.03 µM",-11.16%
Cc1cc(N(C)CC2COc3ccccc3O2)nc(C)n1 (stereo unspecified),Percent Effect,"30.3 µM, […]",-13.97%
CCN1CC(CN(C)c2cc(C)nc(N)n2)Oc2ccccc21 (stereo unspecified),Percent Effect,"30.3 µM, […]",98.13%
Cc1cc(N(C)CC2COc3ccccc3O2)nc(N)n1 (stereo unspecified),Percent Effect,"30.3 µM, […]",-9.48%
CC(C)CS(=O)(=O)N1C[C@H]2C[C@H](C(=O)Nc3cccnc3)[C@@H](C1)O2,Percent Effect,"30 µM, 30.03 µM",-5.396%
COCCO[C@H]1CCN(c2ccc(C)nn2)[C@H]1Cc1cccnc1.O=C(O)C(F)(F)F.O=C(O)C(F)(F)F,Percent Effect,"30.3 µM, […]",-12.33%
COc1ccccc1CN1C[C@@H]2COC[C@]2(COc2cccnc2)C1.O=C(O)C(F)(F)F.O=C(O)C(F)(F)F,Percent Effect,"30 µM, 30.03 µM",-13.45%
COc1cc(N2C[C@@H]3COC[C@]3(COCc3ccccn3)C2)ncn1.O=C(O)C(F)(F)F.O=C(O)C(F)(F)F,Percent Effect,"30 µM, 30.03 µM",-23.44%
COc1cc(N2C[C@@H]3COC[C@]3(COc3ncccc3F)C2)ncn1.O=C(O)C(F)(F)F.O=C(O)C(F)(F)F,Percent Effect,"30 µM, 30.03 µM",51.8%
COc1ccccc1CN1C[C@@H]2COC[C@]2(COCc2ccncc2)C1.O=C(O)C(F)(F)F.O=C(O)C(F)(F)F,Percent Effect,"30 µM, 30.03 µM",59.56%
Fc1cccc(CN2C[C@@H]3COC[C@]3(COCc3ccncc3)C2)c1.O=C(O)C(F)(F)F.O=C(O)C(F)(F)F,Percent Effect,"30 µM, 30.03 µM",-8.118%
COc1cc(N2C[C@@H]3COC[C@]3(COc3ccccn3)C2)ncn1.O=C(O)C(F)(F)F.O=C(O)C(F)(F)F,Percent Effect,"30.3 µM, […]",-11.8%
